CSC inhib – blocks cancer stem cells; 300,000 compounds, 1.1% hits; cancer stem cell-like cells viability, luminescence; AID 2717; inhibition, % at 7.5 µM; in the data active = inhibition above about 75%; inconclusive = no clear call, values can overlap the other calls; tested in HMLE shEcad cells
ALR inh – inhibitors of human sulfhydryl oxidase ALR; AID 485317; 290,000 compounds, 3.8% hits; P55789; inhibition, % (concentration not given with the values); purified ALR, DTT oxidation, H2O2 HRP-luminol luminescence;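 active = mean replicate inhibition above about 79%, with every replicate also reaching it, limit read from the data; inconclusive = only one of the two criteria met; inactive = mean below limit and not every replicate reaching it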
Target sequence (P55789 whole entry, looked up): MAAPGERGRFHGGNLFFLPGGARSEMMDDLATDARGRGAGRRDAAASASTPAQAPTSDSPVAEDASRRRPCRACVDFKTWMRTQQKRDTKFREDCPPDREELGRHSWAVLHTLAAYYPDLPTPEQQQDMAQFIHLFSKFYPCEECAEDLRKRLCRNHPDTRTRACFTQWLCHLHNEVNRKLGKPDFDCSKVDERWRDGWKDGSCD
Calb FLC – C. albicans growth modulation with fluconazole. C. albicans CaCi-2 (fluconazole-resistant clinical isolate) + fluconazole, Alamar Blue growth, 48 h. growth inhibition, % (test concentration not listed). 300,000 compounds, 0.57% hits. AID 1979;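 active = growth inhibition above about 58% in most replicates, limit read from the data, passing the limit was not always enough; inconclusive = exactly half the replicates above a set limit; inactive = most replicates below a set limit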;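 note: all wells also contain fluconazole at 8 µg/ml as a sub-toxic cotreatment; 0% = median of DMSO wells and 100% = median of geldanamycin control wells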
PP5 primary – PP5 (human) phosphatase inhibition. AID 1987. 320,000 compounds, 0.18% hits. purified PP5c, OMFP substrate fluorescence. inhibition, % at 6.7 µM. P53041;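 active = inhibition above the campaign's mean inhibition across all tested compounds plus 3 SD, cut at about 9.5% in these data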;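 note: 0% = DMSO only and 100% = 100 µM cantharidin control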
PP1 counter – blocks human PP1-alpha phosphatase, a PP5 counter-screen | inhibition, % at 6.7 µM | purified PP1alpha, OMFP fluorescence | 320,000 compounds, 0.9% hits;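 active = inhibition above the mean inhibition of all tested compounds plus 3 SD, computed separately for each screening campaign, cut at about 15% in these data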
Target sequence (P62136 whole entry, looked up): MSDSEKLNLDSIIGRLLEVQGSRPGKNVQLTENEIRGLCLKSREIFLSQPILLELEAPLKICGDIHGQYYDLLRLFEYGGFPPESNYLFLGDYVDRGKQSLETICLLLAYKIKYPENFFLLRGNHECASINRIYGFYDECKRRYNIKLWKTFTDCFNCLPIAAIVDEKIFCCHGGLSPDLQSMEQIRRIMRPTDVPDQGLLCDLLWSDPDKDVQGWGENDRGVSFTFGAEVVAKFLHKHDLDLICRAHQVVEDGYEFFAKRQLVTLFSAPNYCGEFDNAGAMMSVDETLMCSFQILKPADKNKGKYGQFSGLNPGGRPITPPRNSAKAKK
Active calls of the source: *; ? = inconclusive; · = not tested or not shown. This is a sample that favours compounds with a hit; in the whole collection about 5.4% have one here.

SMILES | CSC inhib | ALR inh | Calb FLC | PP5 primary | PP1 counter
N#C/C(=C/c1ccc(CNC(=O)C(=O)Nc2cc(Cl)cc(Cl)c2)o1)C(=O)NCc1cccnc1 | 52 | -4 | -9 | 1 | -6
CCCCCC(=O)N/N=C/c1ccc(N(C)C)cc1 | -9 | 90* | -48 | 0 | -5
Cc1cc(C(=O)CSc2nc3ccccc3c(=O)[nH]2)c(C)n1C | 20 | 98* | 2 | 1 | 1
CC(=O)c1ccc(N2CCN(C(=O)c3ccc4[nH]c(C)c(C)c4c3)CC2)cc1 | -7 | 1 | · | · | ·
Cc1ccc2c(c1)NC(C(C)(C)C)CO2 (stereo not drawn) | -10 | -3 | 11 | 1 | 3
N#C/C(=C\c1ccc(N2CCOCC2)o1)C(=O)Nc1ccc(O)cc1 | 4 | 99* | 39 | 5 | 2
N#Cc1c(Nc2ccccc2)c(C=O)c[nH]c1=O | -17 | -3 | 0 | -1 | -7
O=C(CSc1oc(-c2ccccc2)nc1S(=O)(=O)c1ccccc1)NCC1CCCO1 (stereo not drawn) | 13 | -5 | · | 4 | -4
COc1cc(O)c(C(CCN2CCOCC2)c2ccc(N(C)C)cc2)c(OC)c1 (stereo not drawn) | 5 | 99* | -16 | 0 | -2
Cc1cc(C)nc(N/N=C2/CCSc3ccc(F)cc32)n1 | -6 | -13 | 23 | -1 | -3
COc1cccc(C2c3[nH]c4ccccc4c3C[C@H]3C(=O)N(c4ccccc4C(=O)N4CCC(C(=O)O)CC4)C(=O)N23)c1 (stereo partly drawn) | -11 | 98* | -2 | 2 | -4
O=C(O)CCSc1nc2ccccc2s1 | -2 | 99* | 24 | 1 | -2
COc1cccc(N2CCN(S(=O)(=O)c3cccc4cccnc34)CC2)c1 | 0 | 94* | 2 | 0 | -1
CC(=O)Nc1ccc(NC(=O)C(C)c2cccc(C(=O)c3ccccc3)c2)cc1 (stereo not drawn) | 1 | -3 | 7 | 3 | -4
COc1ccc(NS(=O)(=O)NC(=O)c2cn(C)c3ccccc23)cc1 | 1 | -5 | 1 | -3 | -1
CC1=NNC(=O)C1CCC(=O)N/N=C(/C)c1ccc([N+](=O)[O-])cc1 (stereo not drawn) | -8 | 6 | 37 | 0 | -1
O=[N+]([O-])c1ccccc1S(=O)(=O)NCCSCc1ccco1 | -5 | -10 | · | 4 | 17*
Cc1ccc(NC(=O)Cc2nc(-c3c[nH]c(C(=O)N4CCCC4)c3)cs2)c(C)c1 | · | 98* | · | 1 | 4
Cc1ccc(NC(=O)CNC(=O)c2ccc(Oc3ccccc3)cc2)nc1 | 5 | -8 | 89* | 2 | -5
CCN(CC)c1ccc(/C=N/n2c(-c3ccccc3Br)n[nH]c2=S)cc1 | -8 | 97* | 12 | 5 | 3
CC1(C)C(=O)OC(c2cc(Br)ccc2O)C(C)(C)C1=O (stereo not drawn) | -14 | 98* | -9 | 1 | -1
CCOc1ccc(NC(=O)c2ccccc2O)cc1 | -11 | 8 | -14 | 2 | 2
O=C(CC1C(=O)NCCN1Cc1ccc(-c2ccccc2)cc1)NCc1ccccc1 (stereo not drawn) | 5 | -7 | -1 | 4 | 2
Cc1cccc(N=Nc2c(C)[nH]n(C(N)=S)c2=O)c1C | -7 | 4 | 105* | 1 | -4
Cc1ccc(NC(=O)Cn2c(CCC(=O)O)ccc2-c2cccs2)cc1 | · | 18 | 32 | 2 | -9
SMILES | CSC inhib | ALR inh | Calb FLC | PP5 primary | PP1 counter
O=C(Nc1ccc(Cl)cc1)Nc1ccccc1C(=O)O | -3 | 14 | 8 | 1 | -1
Cc1ccc(C(=O)OCC(=O)Nc2ccc3[nH]c(=O)[nH]c3c2)cc1S(=O)(=O)N1CCOCC1 | -10 | -3 | 3 | -1 | -3
C/C=C/C1=CC(=O)C[C@H](c2ccc(OC)c(OC)c2)C1 | -8 | -3 | · | 0 | -10
O=C(CCN1CCOCC1)c1ccccc1 | -13 | 8 | -14 | 2 | 1
CCN(CC)c1ccc(NC(=O)CSC(=O)c2ccccc2)cc1 | 15 | 99* | · | · | ·
COc1ccccc1NC(=O)/C(=N/OCc1ccc(C#N)cc1)C(C)=O | 21 | 21 | -16 | 0 | -8
COc1ccc(SC[C@H](Cc2ccccc2)N2CC[C@@H](C(C)(C)C)CCC2=O)cc1 | 32 | 99* | · | 3 | 4
c1ccc(NNC2=NCCCCC2)cc1 | 84* | 99* | -16 | 0 | 1
O=C(COc1ccccc1)N/N=C/c1sc(=O)n(Cc2cccc(C(=O)O)c2)c1Cl | 3 | 96* | 9 | 3 | -7
Cc1ccc(COc2ccccc2-c2cc(C(=O)N/N=C/c3cccnc3)[nH]n2)cc1 | 78* | 12 | 0 | 3 | 8
Fc1ccccc1CSc1ncn[nH]1 | -4 | -1 | ? | 1 | -2
COC(=O)c1cc(Br)c(=O)n(CCc2ccc(F)cc2)c1 | -9 | -7 | 7 | -1 | -1
Cc1ccc2c(c1)nnn2C1CCN(CC(=O)N2CCN(c3ccc(F)cc3)CC2)CC1 | 20 | 24 | 12 | 1 | 4
COc1cc2c(cc1OC)CN(CC(=O)NC(=O)NC(C)(C)C)CC2 | 0 | -68 | -14 | 2 | -1
Cn1c(=O)[nH]c(=O)c2c1nc(N1CCCC1)n2CC(O)COc1ccccc1 (stereo not drawn) | -1 | 95* | -2 | 0 | -2
Cc1cc(C(=O)N2CCN(c3ccccc3)CC2)c(C)o1 | -6 | 72 | 2 | -2 | 1
O=C(Nc1ccccc1N1CCN(C(=O)c2ccc(Cl)cc2)CC1)c1ccc(Br)cc1 | -3 | 1 | 14 | 2 | 16*
S=C(N/N=C/c1ccc2ncccc2c1)Nc1ccccc1 | -1 | 4 | 88* | -3 | 4
Cc1cc(N/C=C\c2nnnn2-c2ccccc2)no1 | -11 | -5 | -22 | -3 | 0
CCn1c(CNc2ccc(C)cc2)nnc1SCC(=O)NCc1ccccc1 | 7 | 86* | -3 | -1 | -1
CCCn1c(NC(=S)Nc2ccccc2)nc2ccccc21 | 26 | -4 | -4 | 2 | 0
CCOc1cc2[nH]c(=O)n(CCC(=O)NCCc3ccccc3)c(=O)c2cc1OCC | -1 | -6 | 7 | -1 | -1
OCCNc1cc(-n2nc(-c3ccccc3)cc2-c2ccccc2)ncn1 | -4 | 96* | 9 | 1 | 1
O=[N+]([O-])c1ccc(Nc2ccccc2)c2nonc12 | -4 | 30 | 89* | 7 | 0
C#CCSc1nnc(-c2ccc(C)cc2)o1 | · | -7 | 1 | -1 | 1
SMILES | CSC inhib | ALR inh | Calb FLC | PP5 primary | PP1 counter
COc1cccc(N2CCN(c3ccc4nnc(CCC(=O)Nc5cc(C)ccn5)n4n3)CC2)c1 | -4 | 58 | 6 | 0 | -3
Cc1ccc(-c2nnc(Nc3ccc(OCC(N)=O)cc3)c3ccccc23)cc1S(N)(=O)=O | -3 | -92 | · | 3 | -2
COc1cccc(/C=C/C(=O)OCC(=O)N2CCN(S(=O)(=O)c3ccc(Cl)cc3)CC2)c1 | -6 | -1 | -7 | -1 | -1
COc1cc(/C=N/NC(=O)c2cccc([N+](=O)[O-])c2)cc(OC)c1O | -5 | 98* | ? | 0 | -6
O=C(CSCCc1ccccn1)Nc1ccc(Br)cn1 | 7 | 99* | 4 | 3 | -3
Cc1c(C(=O)c2ccc(Cl)c([N+](=O)[O-])c2)c2ccccn2c1CCC#N | -3 | 40 | 12 | 2 | 0
O=C(Nc1nc(-c2ccccn2)cs1)c1ccc([N+](=O)[O-])o1 | 47 | -19 | 3 | 2 | 11
CN1Cc2c(N3CCOCC3)nc3sc(C#N)c(N)c3c2CC1(C)C | 4 | -10 | -3 | 2 | -3

High-throughput results from PubChem BioAssay.
